# “And” between values parts separate entries of the source, which are not always exact repeats. Equal values may be shown once. Records with an inconclusive call do not appear. The source made the active and inactive calls. Calls follow the shape of the dose curve; as a rule, active = well fitted activation curve with a large enough effect; inconclusive = small, poorly fitted or top-dose-only effect; inactive = no such curve, though single readings can be large or run the other way.
# Assay: Extended Characterization of HPGD Inhibitors: PGE2 Assay in LNCaP Cells
# Details: PGE2 HTRF level, 16 h; series mostly up to 100 µM
# From the text: The central role of HPGD is to inactivate prostaglandins such as prostaglandin E2 (PGE2) or prostaglandin D2 (PGD2). These prostaglandins are involved in a number of processes, including inflammation, differentiation, and cellular signaling, which makes HPGD an important target for pharmacological intervention. A number of prostaglandins of particular biological interest have been identified as substrates of HPGD. […] Over-production of PGE2 has been reported to promote tumor-associated neovascularization, cell proliferation, and tumor growth. […] In this orthogonal assay, we set out to measure if compounds were able to increase PGE2 production NIH Chemical Genomics Center [NCGC] NIH Molecular Libraries Probe Centers Network [MLPCN] MLPCN Grant: MH084681 Assay Submitter (PI): Structural Genomics Consortium
# A549 cells, LNCaP cells or media were dispensed in 384-well plates (ProxiPlate-384 Plus, PerkinElmer, Shelton, CT) at 5,000 cells/9.9 uL/well using a CappAero384 multichannel pipette (Odense, Denmark). Separately on the plate, 10 uL of PGE2 calibration standards at a starting assay concentration of 5,000 pg/mL (1:2 dilution, 12-points, n = 1, prepared in media, Cisbio, Bedford, MA) were dispensed. Compounds (100 nL, final concentration range from 41.9 nM to 100 uM) were transferred using an ATS Acoustic Liquid Dispenser (EDC Biosystems, Fremont, CA). After being mixed using an automated liquid handler (CyBio, Jena, Germany), samples were incubated (37 deg C, 5% CO2, under a humidified atmosphere) for 16 hours. PGE2 labeled conjugates were added to each well, first 5 uL of PGE2-d2, followed by 5 uL of anti-PGE2-cryptate, centrifuged (1,500 rpm, 15 sec) and incubated (RT, protected from light) for 5 hours. Time-resolved fluorescence intensity (320 nm excitation, 615 and 665 nm emission) was measured using an Envision plate reader (PerkinElmer). Data was expressed as the ratio of 665 nm/615 nm emissions. Concentration (pg/mL) of samples were calculated from a 4-parameter logistic calibration curves of the PGE2 standards.
row,SMILES,Potency
1,O=[N+]([O-])c1ccccc1CSc1nc2ncc(Br)cc2[nH]1,0.352 µM (active)
2,N#Cc1cccc(CSc2nc3ncc(Br)cc3[nH]2)c1,35.2 µM (active)
3,O=C(c1ccc2c(c1)ncn2-c1cccc(C(F)(F)F)c1)N1CCCCC1,2.8 µM (active)
4,O=C(c1ccc2c(c1)ncn2-c1cccc(Cl)c1)N1CCCCC1,0.222 µM (active)
5,Cc1cc(-c2nnc3n2CCCCC3)c(C)n1-c1ccc([N+](=O)[O-])cc1,2.22 µM (active)
6,Cc1cccc(-n2cnc3cc(C(=O)N4CCCC(C(F)(F)F)C4)ccc32)c1 (stereo not given),1.76 µM (active)
7,CCOC(=O)c1ccc(-n2cnc3cc(C(=O)N4CCCCC4)ccc32)cc1,inactive
8,CC(C)c1cccc(-n2cnc3cc(C(=O)N4CCCCC4)ccc32)c1,2.8 µM (active)
9,N#Cc1ccccc1CSc1nc2ncc(Br)cc2[nH]1,35.2 µM (active)
10,Cc1cc(-c2nnc3n2CCCCC3)c(C)n1-c1ccc(Cl)c(Cl)c1,0.352 µM (active)
11,FC(F)(F)c1ccc(CSc2nc3ncc(Br)cc3[nH]2)cc1,44.3 µM (active)
12,Cc1cc(-c2nnc3n2CCCCC3)c(C)n1-c1ccc(F)cc1,3.52 µM (active)
13,Cc1cccc(-n2cnc3cc(C(=O)N4CCCC4)ccc32)c1,55.8 µM (active)
14,Brc1cnc2nc(SCc3ccccc3)[nH]c2c1,44.3 µM (active)
15,Cc1ccccc1CSc1nc2ncc(Br)cc2[nH]1,22.2 µM (active)
16,COc1ccc(CSc2nc3ncc(Br)cc3[nH]2)cc1F,22.2 µM (active)
17,Clc1ccc(CSc2nc3ncc(Br)cc3[nH]2)cc1,14 µM (active)
18,CCCCn1cnc2cc(C(=O)N3CCCCC3)ccc21,4.43 µM (active)
19,CC(C)(C)n1cnc2cc(C(=O)N3CCCCC3)ccc21,0.884 µM (active)
20,O=C(c1ccc2c(c1)ncn2-c1ccccc1)N1CCCCC1,0.28 µM (active)

row,SMILES,Potency
1,Cc1cc(-c2nnc3n2CCCCC3)c(C)n1-c1cccc(C#N)c1,1.76 µM (active)
2,FC(F)(F)c1cccc(CSc2nc3ncc(Br)cc3[nH]2)c1,35.2 µM (active)
3,COc1cccc(-n2cnc3cc(C(=O)N4CCCCC4)ccc32)c1,0.28 µM (active)
4,CCOC(=O)c1ccc(-n2c(C)cc(-c3nnc4n3CCCCC4)c2C)cc1,14 µM (active)
5,Cc1cccc(-n2cnc3cc(C(=O)N4CCC(c5ccccc5)CC4)ccc32)c1,inactive
6,Cc1cc(-c2nnc3n2CCCCC3)c(C)n1-c1cccc2ccccc12,884 nM (active) and 1.76 µM (active)
7,Cc1cc(-c2nnc3n2CCCC3)c(C)n1-c1ccccc1,7.03 µM (active)
8,N#Cc1ccc(CSc2nc3ncc(Br)cc3[nH]2)cc1,22.2 µM (active)
9,COc1ccccc1-n1cnc2cc(C(=O)N3CCCCC3)ccc21,1.76 µM (active)
10,Cc1ccc(-n2cnc3cc(C(=O)N4CCCCC4)ccc32)cc1,0.443 µM (active)
11,Cc1cccc(-n2cnc3cc(C(=O)N4CCC(Cc5ccccc5)CC4)ccc32)c1,inactive
12,Clc1cccc(CSc2nc3ncc(Br)cc3[nH]2)c1,44.3 µM (active)
13,O=[N+]([O-])c1cccc(CSc2nc3ncc(Br)cc3[nH]2)c1,inactive
14,Cc1cccc(-n2cnc3cc(C(=O)NC(C)(C)C)ccc32)c1,inactive
15,CC(C)(C)c1ccc(CSc2nc3ncc(Br)cc3[nH]2)cc1,35.2 µM (active)
16,N#Cc1ccccc1CNc1nc2ncc(Br)cc2[nH]1,inactive
17,COc1ccc(-n2cnc3cc(C(=O)N4CCCCC4)ccc32)cc1,0.884 µM (active)
18,Cc1cccc(-n2cnc3cc(C(=O)NC4CCCCC4)ccc32)c1,22.2 µM (active)
19,Brc1cnc2nc(SCc3ccccn3)[nH]c2c1,11.1 µM (active)
20,Cc1cccc(-n2cnc3cc(C(=O)N4CCCCCC4)ccc32)c1,1.76 µM (active)

# — PubChem BioAssay AID743172 (National Center for Advancing Translational Sciences (NCATS), 2013)
